Each structure is given as a SMILES string. Values joined by “and” are separate entries in the source; they are usually repeats but may differ in a detail not shown here. Equal values may be shown once. Some structures have more than one record in an assay (separate samples or runs), and their calls can disagree. Active and inactive are the calls of the source. The calls were made as follows: active = hit-call score of the fitted dose curve at least 0.9, where 1 is the maximum; inactive = score below 0.9.

Broadly, the AC50 is the concentration at which the activity in the assay is half-maximal.

Sequence of Broad substrate specificity ATP-binding cassette transporter ABCG2 (Homo sapiens) (Q9UNQ0 whole entry, looked up): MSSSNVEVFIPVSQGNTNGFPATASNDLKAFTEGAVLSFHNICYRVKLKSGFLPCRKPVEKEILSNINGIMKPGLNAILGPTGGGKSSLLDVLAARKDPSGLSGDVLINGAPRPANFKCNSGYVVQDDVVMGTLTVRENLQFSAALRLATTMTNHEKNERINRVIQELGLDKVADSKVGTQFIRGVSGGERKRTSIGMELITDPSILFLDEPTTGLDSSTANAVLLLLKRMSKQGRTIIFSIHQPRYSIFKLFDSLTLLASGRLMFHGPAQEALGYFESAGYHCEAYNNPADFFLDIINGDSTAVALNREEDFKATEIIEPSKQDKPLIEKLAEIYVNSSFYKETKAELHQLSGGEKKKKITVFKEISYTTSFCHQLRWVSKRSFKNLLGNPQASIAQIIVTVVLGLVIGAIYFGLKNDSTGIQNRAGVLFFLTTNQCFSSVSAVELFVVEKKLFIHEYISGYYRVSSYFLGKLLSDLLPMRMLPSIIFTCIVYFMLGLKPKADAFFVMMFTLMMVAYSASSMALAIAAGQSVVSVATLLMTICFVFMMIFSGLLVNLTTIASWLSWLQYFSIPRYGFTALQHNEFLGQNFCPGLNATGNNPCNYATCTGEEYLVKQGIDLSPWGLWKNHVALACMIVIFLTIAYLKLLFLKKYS

Read-out in the first assay: ABC Transporter (ABCB11), ABCB11 (gene 8647)
Nature of the assay: LTEA_HepaRG_ABCB11: Life Technologies and Expression Analysis (LTEA) Assay for ABC Transporter (ABCB11) using HepaRG (AID 2283463). The conditions noted are these: mRNA level, 48 h; actives raise or lower the signal. The gist of the method:
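Differentiated human HepaRG cells were exposed for 48 h in serum-free induction medium to eight half-log concentrations up to 100 uM in 0.5% DMSO. ABCB11 mRNA was quantified by qRT-PCR, normalized to ACTB, GAPDH and POLR2A, and fitted bidirectionally versus DMSO.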
Regarding `CC(C)(C)C(O)/C(=C\c1ccc(Cl)cc1Cl)n1cncn1` (stereo not given), the AC50 is 25.1 µM (active).

In the case of `CCOCN(C(=O)CCl)c1c(C)cccc1CC`, the AC50 was 82.5 µM (active).

Turning to `CCCN(CCOc1c(Cl)cc(Cl)cc1Cl)C(=O)n1ccnc1`, the AC50 was 25.5 µM (active).

As for `Cc1[nH]c(=O)n(C(C)(C)C)c(=O)c1Cl`, the outcome was inactive.

For the molecule `CC(C)OC(=O)Nc1cccc(Cl)c1`, the call was inactive.

For the molecule `CNC(=O)CSP(=S)(OC)OC`, the molecule was classed as inactive.

For `CC1(c2ccc(Oc3ccccc3)cc2)OC(=O)N(Nc2ccccc2)C1=O` (stereo not given), the AC50 is 8.3 µM (active).

For the molecule `CNC(=O)Oc1cccc(N=CN(C)C)c1`, the molecule was classed as inactive.

Read-out in a further assay: ABC Transporter (ABCC2), ABCC2 (gene 1244)
Nature of the assay: LTEA_HepaRG_ABCC2: Life Technologies and Expression Analysis (LTEA) Assay for ABC Transporter (ABCC2) using HepaRG (AID 2283464). The following applies: mRNA level, 48 h; actives raise or lower the signal. The gist of the method:
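After plating and 48 h culture, HepaRG medium is replaced with serum-free induction medium and chemicals are added (8 concentrations, max 100 uM, 0.5% DMSO) for 48 h. Total RNA then undergoes qRT-PCR for ABCC2 with housekeeping normalization.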
With `CNC(=O)/C=C(\C)OP(=O)(OC)OC`, the outcome was inactive.

Consider `N#Cc1c(Cl)c(Cl)c(Cl)c(C#N)c1Cl`, for which the outcome was inactive.

Turning to `CC1(C)C(C=C(Cl)Cl)C1C(=O)OC(C#N)c1ccc(F)c(Oc2ccccc2)c1` (stereo not given), the AC50 is 50 µM (active).

On to `O=C(NC(=O)c1c(F)cccc1F)Nc1ccc(OC(F)(F)C(F)OC(F)(F)F)c(Cl)c1` (stereo not given), for which the molecule was called inactive.

With `O=C(Nc1ccccc1)Nc1cnns1`, the AC50 is 89.5 µM (active).

In the case of `O=S(=O)(O)C(F)(F)C(F)(F)C(F)(F)C(F)(F)C(F)(F)C(F)(F)C(F)(F)C(F)(F)F`, the AC50 was 14.2 µM (active) and 90.7 µM (active); the outcome was inactive.

As to `CCc1ccc(C(=O)NN(C(=O)c2cc(C)cc(C)c2)C(C)(C)C)cc1`, the molecule was classed as inactive.

In the case of `COP(=O)(OC)OC=C(Cl)Cl`, the call was inactive.

For the molecule `CC[C@H](C)[C@H]1O[C@]2(C=C[C@@H]1C)C[C@@H]1C[C@@H](C/C=C(\C)[C@@H](O[C@H]3C[C@H](OC)[C@@H](O[C@H]4C[C@H](OC)[C@@H](O)[C@H](C)O4)[C@H](C)O3)[C@@H](C)/C=C/C=C3\CO[C@@H]4[C@H](O)C(C)=C[C@@H](C(=O)O1)[C@]34O)O2` (tested in a mixture with another compound), the AC50 was 30.2 µM (active).

As to `CNC(=O)Oc1ccccc1OC(C)C`, the outcome was inactive.

`O=C1c2ccccc2C(=O)N1SC(Cl)(Cl)Cl`: the result was inactive.

Regarding `CCOC1Oc2ccc(OS(C)(=O)=O)cc2C1(C)C` (stereo not given), the molecule was classed as inactive.

Turning to `O=C(O)CCCOc1ccc(Cl)cc1Cl`, the result was inactive.

As for `CC(C)(C)C(O)/C(=C\c1ccc(Cl)cc1Cl)n1cncn1` (stereo not given), the AC50 was 80.6 µM (active).

As for `CCOCN(C(=O)CCl)c1c(C)cccc1CC`, the result was inactive.

With `CCCN(CCOc1c(Cl)cc(Cl)cc1Cl)C(=O)n1ccnc1`, the AC50 was 84.8 µM (active).

Take `Cc1[nH]c(=O)n(C(C)(C)C)c(=O)c1Cl`: the outcome was inactive.

Regarding `CC(C)OC(=O)Nc1cccc(Cl)c1`, the result was inactive.

In the case of `CCC(C)(NC(=O)c1cc(Cl)c(C)c(Cl)c1)C(=O)CCl` (stereo not given), the AC50 was 89 µM (active).

On to `CNC(=O)CSP(=S)(OC)OC`, for which the result was inactive.

Turning to `CC1(c2ccc(Oc3ccccc3)cc2)OC(=O)N(Nc2ccccc2)C1=O` (stereo not given), the AC50 was 79.3 µM (active).

`CNC(=O)Oc1cccc(N=CN(C)C)c1`: the call was inactive.

Read-out in a further assay: Broad substrate specificity ATP-binding cassette transporter ABCG2 (Homo sapiens) (UniProt Q9UNQ0)
The assay can be described thus: LTEA_HepaRG_ABCG2: Life Technologies and Expression Analysis (LTEA) Assay for ABC Transporter (ABCG2) using HepaRG (AID 2283465). The conditions noted are these: mRNA level, 48 h; actives raise or lower the signal. An outline of the steps:
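Differentiated HepaRG cells in serum-free induction medium were exposed for 48 h, in duplicate, to eight half-log concentrations up to 100 uM in 0.5% DMSO. ABCG2 mRNA was measured by TaqMan qRT-PCR, normalized to ACTB, GAPDH and POLR2A, and fitted bidirectionally versus DMSO.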
As for `CNC(=O)/C=C(\C)OP(=O)(OC)OC`, the molecule was called inactive.

With `N#Cc1c(Cl)c(Cl)c(Cl)c(C#N)c1Cl`, the outcome was inactive.

`CC1(C)C(C=C(Cl)Cl)C1C(=O)OC(C#N)c1ccc(F)c(Oc2ccccc2)c1` (stereo not given): the AC50 is 21.4 µM (active).

With `O=C(NC(=O)c1c(F)cccc1F)Nc1ccc(OC(F)(F)C(F)OC(F)(F)F)c(Cl)c1` (stereo not given), the result was inactive.

On to `O=C(Nc1ccccc1)Nc1cnns1`, for which the outcome was inactive.

In the case of `O=S(=O)(O)C(F)(F)C(F)(F)C(F)(F)C(F)(F)C(F)(F)C(F)(F)C(F)(F)C(F)(F)F`, the AC50 is 14.4 µM (active) and 7.01 µM (active); the call was inactive.

As for `CCc1ccc(C(=O)NN(C(=O)c2cc(C)cc(C)c2)C(C)(C)C)cc1`, the AC50 is 50 µM (active).

Turning to `COP(=O)(OC)OC=C(Cl)Cl`, the call was inactive.

Regarding `CC[C@H](C)[C@H]1O[C@]2(C=C[C@@H]1C)C[C@@H]1C[C@@H](C/C=C(\C)[C@@H](O[C@H]3C[C@H](OC)[C@@H](O[C@H]4C[C@H](OC)[C@@H](O)[C@H](C)O4)[C@H](C)O3)[C@@H](C)/C=C/C=C3\CO[C@@H]4[C@H](O)C(C)=C[C@@H](C(=O)O1)[C@]34O)O2` (tested in a mixture with another compound), the AC50 is 13.7 µM (active).

`Clc1ccccc1-c1nnc(-c2ccccc2Cl)nn1`: the AC50 was 5.64 µM (active).

Turning to `CNC(=O)Oc1ccccc1OC(C)C`, the outcome was inactive.

Consider `O=C1c2ccccc2C(=O)N1SC(Cl)(Cl)Cl`, for which the outcome was inactive.

Regarding `CCOC1Oc2ccc(OS(C)(=O)=O)cc2C1(C)C` (stereo not given), the AC50 was 28.2 µM (active).

As for `O=C(O)CCCOc1ccc(Cl)cc1Cl`, the AC50 is 11.6 µM (active).

`CC(C)(C)C(O)/C(=C\c1ccc(Cl)cc1Cl)n1cncn1` (stereo not given): the molecule was called inactive.

As for `CCOCN(C(=O)CCl)c1c(C)cccc1CC`, the result was inactive.

As to `CCCN(CCOc1c(Cl)cc(Cl)cc1Cl)C(=O)n1ccnc1`, the AC50 is 10.8 µM (active).

On to `Cc1[nH]c(=O)n(C(C)(C)C)c(=O)c1Cl`, for which the outcome was inactive.

Turning to `CC(C)OC(=O)Nc1cccc(Cl)c1`, the outcome was inactive.

For `CCC(C)(NC(=O)c1cc(Cl)c(C)c(Cl)c1)C(=O)CCl` (stereo not given), the AC50 was 12.2 µM (active).

With `CNC(=O)CSP(=S)(OC)OC`, the molecule was called inactive.

As for `CC1(c2ccc(Oc3ccccc3)cc2)OC(=O)N(Nc2ccccc2)C1=O` (stereo not given), the AC50 was 13.2 µM (active).

As for `CNC(=O)Oc1cccc(N=CN(C)C)c1`, the outcome was inactive.

These data come from PubChem BioAssay (EPA / NIEHS).
